# Test results from PubChem BioAssay AID1650 (Southern Research Specialized Biocontainment Screening …, 2009).
# Results with a measured potency or affinity are listed apart. Calls of active or inactive are those of the source. No rule for the calls is given here.
# Assay: host cell cytotoxicity of antiviral hits, dose response, cytotoxicity control for West Nile virus antiviral project, secondary assay (AID 1650)
# Conditions: Mammalian host cell viability, cytotoxicity counter-screen; series mostly up to 10 µM; viability: at the top concentration
row,SMILES,viability
1,Cc1cccc(OCC(O)Cn2c(=N)n(CCN3CCCCC3)c3ccccc32)c1 (stereo unspecified),70.1% [at 20 µM] (inactive)
2,CC(/C=N/Nc1nc(N2CCCCC2)nc(N2CCCCC2)n1)=C\c1ccccc1,87.8% (inactive)
3,CC(C)(C)c1ccc(C(=O)O/N=C(\N)c2ccccc2)cc1,90.3% [at 20 µM] (inactive)
4,CCN(CC)CCCNc1nc(-c2ccccc2)nc2ccccc12,81.9% (inactive)
5,Cc1nn(CC(=O)NCc2ccc(OC(C)C)cc2)c(=O)c2cc(-c3ccccc3)nn12,89.4% [at 20 µM] (inactive)
6,C/C(N)=C(/C#N)C(=O)COC(=O)c1cc(-c2cccc(Br)c2)nc2ccccc12,75.5% (inactive)
7,COc1ccc(-c2cc(-c3ccc(OC)cc3)nc(-c3ccc4c(c3)NC(=O)CO4)c2)cc1,79.2% [at 20 µM] (inactive)
8,CCOc1ccc(NC(=NCc2ccc3c(c2)OCO3)SC2CC(=O)N(c3ccc(OCC)cc3)C2=O)cc1 (stereo unspecified),79.3% [at 20 µM] (inactive)
9,O=C(CNC(=S)N(Cc1ccccc1F)C1CCCCC1)NCC1CCCO1 (stereo unspecified),82.8% (inactive)
10,Cc1ccc(C)c(N2CCN(CCCNC(=O)CCC(=O)N3CCOc4ccc(Cl)cc43)CC2)c1,81.1% (inactive)
11,Cc1ccc(NC2=C/C(=N/S(=O)(=O)c3cccs3)c3ccccc3C2=O)cc1,78.3% [at 20 µM] (inactive)
12,COc1ccccc1NS(=O)(=O)c1cccc(NC(=O)Nc2ccc(Cl)cc2)c1,70.3% [at 20 µM] (inactive)
13,COc1ccc(C2Nc3ccc4ccccc4c3-c3c2c(=O)oc2ccccc32)cc1 (stereo unspecified),77.4% (inactive)
14,CN1C(=O)/C(=C\C(=O)c2cccs2)c2ccccc21,80% (inactive)
15,COc1ccc2[nH]c3nc(SCc4nnc(-c5ccc(C)cc5)o4)nnc3c2c1,80.5% (inactive)
16,CN(C)CCCN(C(=O)c1ccco1)c1nc2ccc(Cl)cc2s1,83.3% (inactive)
